Screens deposited in PubChem by National Center for Advancing Translational Sciences (NCATS).
D1 PAM = Potentiators of Human D1 Dopamine Receptor: qHTS | HEK293 TREx D1 cells, calcium flux, dopamine EC20 potentiation | potentiation, % at 10 µM | 360,000 compounds, 0.036% hits; in the data active = potentiation above about 30%; also: 0% is about no effect
Target sequence (P21728 whole entry, looked up): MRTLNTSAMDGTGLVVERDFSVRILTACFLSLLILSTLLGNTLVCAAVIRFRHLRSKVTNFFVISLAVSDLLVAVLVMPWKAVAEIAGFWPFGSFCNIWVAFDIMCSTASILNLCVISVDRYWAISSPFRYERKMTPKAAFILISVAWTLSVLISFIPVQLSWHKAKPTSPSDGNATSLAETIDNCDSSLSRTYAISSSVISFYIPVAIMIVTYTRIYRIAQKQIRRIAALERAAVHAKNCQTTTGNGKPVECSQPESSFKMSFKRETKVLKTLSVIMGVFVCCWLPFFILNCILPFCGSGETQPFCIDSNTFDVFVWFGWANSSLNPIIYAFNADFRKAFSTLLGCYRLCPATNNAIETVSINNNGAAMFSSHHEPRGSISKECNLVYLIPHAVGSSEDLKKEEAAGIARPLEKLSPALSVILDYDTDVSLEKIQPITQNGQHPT
D1 antagonist = Antagonist of Human D 1 Dopamine Receptor: qHTS | D(1A) dopamine receptor (Homo sapiens), P21728 | HEK293 TREx D1 cells, calcium flux, dopamine EC80; hits give low values | activity change, negative = inhibition, % at 10 µM | 360,000 compounds, 3.2% hits; in the data active = activity change below about -30%; also: % is scaled to controls: 0 for no effect and ±100 for the full control effect
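Tetracycline-induced HEK293 Trex D1 cells, force-coupled to calcium, dye-loaded; compounds added and read 180 s, then EC80 dopamine added and calcium flux tracked kinetically another 180 s.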
DRD3 antagonist = qHTS of D3 Dopamine Receptor Antagonist: qHTS | D(3) dopamine receptor (Homo sapiens), P35462 | D3R cells, DiscoveRx beta-arrestin luminescence, antagonist mode; hits give low values | max response, negative = inhibition, % | 360,000 compounds, 2.5% hits | AID 652054, 2013; in the data active = max response below about -50%; inconclusive = no clear call, values can overlap the other calls; also: % is scaled to controls: 0 for no effect and ±100 for the full control effect
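Cells plated overnight at 1500 cells/well, then exposed to library compounds with dopamine controls for 90 minutes at 37 degrees C. DiscoveRx reagent added for 30–60 minutes at room temperature; luminescence read, quantitative HTS format.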
DRD3 agonist = qHTS of D3 Dopamine Receptor Agonist: qHTS; D3R DiscoveRx beta-arrestin cells, luminescence, 90 min; max activation, %; 410,000 compounds, 0.58% hits; AID 652048, 2013; in the data active = max activation above about 30%; also: 0% is about no effect
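Agonist mode: compounds and dopamine controls were applied to plated cells for 90 min at 37 degrees C after an overnight attachment at 1500 cells/well. Luminescent read-out followed 30 - 60 minutes at room temperature with DiscoveRx detection reagent.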
D1 agonist = Allosteric Agonists of the Human D1 Dopamine Receptor: qHTS; D(1A) dopamine receptor (Homo sapiens), P21728; HEK293 T-REx D1 cells, calcium flux, agonist mode; activation, % at 2 µM; 360,000 compounds, 1% hits; AID 504660, 2011; in the data active = activation above about 30%; also: 0% is about no effect
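Tetracycline-induced HEK293 TREx D1 cells, force-coupled to calcium signalling, were dye-loaded with a no-wash calcium kit. Compound was pin-added after a 10 s baseline. Fluorescence was read kinetically at 1 cycle/s for 180 s, with calcium rises flagged as agonism.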
The depositor's hits bear a star; u = inconclusive; x = no result given; ! = not active in a repeat. Most compounds without a hit are left out; they make up all but 6% or so of the library.

SMILES	D1 PAM	D1 antagonist	DRD3 antagonist	DRD3 agonist	D1 agonist
O=C(CCSCc1ccc(Cl)cc1)NCc1ccc(F)cc1Cl	-3	-33*	x	11	10
CCOc1ccc(NC(=O)c2cc3sc(Cl)cc3n2CC)cc1	1	-12	x	2	0
COc1ccc(N2CCN(c3ccc(-c4nc(-c5ccccc5)no4)cc3[N+](=O)[O-])CC2)cc1	-2	-3	x	1	1
COc1ccc(C(=O)Nc2sc3c(c2C#N)CCN(C(C)=O)C3)cc1	2	1	11	-5	1
COc1cccc(CN2C(=O)N(c3ccc(C)cc3)C(=O)C2CC(=O)Nc2cc(OC)cc(OC)c2)c1 (configuration not stated)	1	3	x	3	5
Cc1ccc(-n2ncc3c(SCC(=O)NNC(=O)C(C)C)ncnc32)cc1	-5	-54*	11	11	2
Cn1c(=O)[nH]c(=O)c2c1nc1n2CCN1Cc1ccccc1	-7	-61*	-3	14	3
COc1ccccc1N1CCN(C(c2ccccn2)c2nnnn2C2CCCCC2)CC1 (configuration not stated)	-6	12	-66*	1	5
Cc1cccc(C)c1NC(=O)CCSCCc1ccccn1	9	-9	x	3	3
CC(=O)c1ccc(OC2(C)CCN(Cc3ccc(C)cc3)C2)cc1 (configuration not stated)	x	x	-102*	-11	x
CC(=O)N[C@@H](Cc1ccc(O)cc1)C(=O)N[C@H](C(=O)N[C@@H](C)C(=O)N[C@H](C#N)CC(=O)O)C(C)C	-2	-17	x	x	2
Cc1cccc(NC(=O)c2cccc(N3CCCS3(=O)=O)c2)c1	1	3	x	-20	3
CCC1CCCCN1C(=O)c1cc(COc2ccc3ncccc3c2)on1 (configuration not stated)	-4	-42*	14	6	12
O=C(CO)[C@@H](O)[C@H](O)[C@@H](O)CO	x	x	x	-16	x
COc1ccc(NC(=O)CSC2=NCCN2)cc1	-6	-30*	-17	-3	2
Cn1cnc([N+](=O)[O-])c1S(=O)(=O)Oc1ccc(Cl)cc1	x	x	-89*	-13	x
CC(=O)OCCN(C)c1cc(SC(C)C)c2nonc2c1[N+](=O)[O-]	-6	-16	-2	2	11
CN(C)C(CNC(=O)c1ccc(C(=O)c2ccccc2)cc1)c1ccccc1 (configuration not stated)	-5	14	-57*	-19	3
CCCN1C(=O)c2cccc3c(N4CCCCC4)ccc(c23)C1=O	-3	8	-8	2	63*
COc1ccc(OC)c(NC(=O)C2=C(C)C(=O)OC23CCCCCC3)c1	-2	3	x	-15	-2
O=C(c1cccc(S(=O)(=O)N2CCc3ccccc32)c1)N1CCOCC1	x	x	25	-9	x
C[C@H]1COC(=O)[C@H](Cc2ccc(F)cc2)C/C=C\C[C@H](CC(=O)NCCO)C(=O)N1	x	x	-18	30*	x
COc1ccc(CNC(=O)CCc2nc3cccnc3n2Cc2ccccc2)cc1	2	3	x	-4	0
CCNC(=O)C1(C)CCCN1C(=O)c1ccc2c(c1)OCO2 (configuration not stated)	x	x	6	87*	x
Cc1ccc(-n2c(C)cc(/C=c3/sc4nc5ccccc5n4c3=O)c2C)cc1	4	-1	37	6	1
SMILES	D1 PAM	D1 antagonist	DRD3 antagonist	DRD3 agonist	D1 agonist
Cc1ccc(OCCCCNC2CCCCC2)c(C)c1	-5	-19	-79*	-16	57*
O=C(c1cccc(F)c1)N1CCN(c2cccc(Cl)c2)CC1	-3	0	5	1	-1
Cc1[nH]c2ccc(C(=O)N3CCN(c4cccc(Cl)c4)CC3)cc2c1C	-7	-24	-6	-1	7
Cc1cccc(Cn2c(=O)n3nc(-c4ccccc4)nc3c3ccccc32)c1	1	11	x	3	2
CC1CC(C)CN(CCCNC(=O)c2ccc3nc(N4CCOCC4)sc3c2)C1 (configuration not stated)	0	-13	-63*	-17	2
Cc1cc(=O)n2nc(N(C)CC(=O)NCc3cccc(Br)c3)sc2n1	0	1	x	-13	0
CCOc1ccc(C2C(C#N)=C(N)SC(N)=C2C#N)c(OCC)c1	2	3	39	5	3
Cc1cc(C)n(-c2nc(NC(C)(C)C)nc(NC(C)(C)C)n2)n1	-3	6	-62*	-14	0
C=CCc1ccc(OCCOCCN(C)C)c(OC)c1	-2	-5	-71*	-4	1
Cc1nc(N2CCN(c3ccccn3)CC2)c2c(C)c(C(=O)Nc3c(C)cc(Br)cc3C)sc2n1	-7	-15	25	16	1
O=C(/C=C\c1ccc2c(c1)OCO2)NC1CC(=O)N(c2cccc(F)c2)C1 (configuration not stated)	2	x	x	8	1
O=C(N[C@@H]1CCC(=O)N(CC[C@H](Sc2ccccc2)c2ccccc2)CC1)OCc1ccccc1	-3	10	-92*	-49	9
Cc1ccc(S(=O)(=O)/N=C2/C=C(Sc3ncn[nH]3)C(=O)c3ccccc32)cc1	4	24	-104*	-22	6
O=S(=O)(O)c1nnc2sc3ccccc3n12	-2	-36*	19	-5	2
CCc1cc2cccc(C)c2nc1SCC(=O)c1ccc(NC(C)=O)cc1	12	-2	43	81*	4
CN(C)C(CNC(=O)c1cc(S(=O)(=O)N(C)c2ccccc2)ccc1Cl)c1cccs1 (configuration not stated)	-8	-44*	11	-9	12
CN1CCC(=O)N(CCSc2ccc(Br)cc2)CC1	-2	0	-56*	-31	1
CC(C)(C)OC(=O)NCc1nnc(C(C(=O)OCc2ccccc2)c2ccccc2)s1 (configuration not stated)	-7	-18	x	x	1
CCc1ccccc1NC(=O)Cn1nnc(C(=O)Nc2ccc(OC)c(OC)c2)c1N	-4	3	x	-3	0
Nc1nonc1/C(=N/O)N1CCN(CCO)CC1	0	6	-64*	-13	2
O=S(=O)(NCCc1nnc2ccc(SCc3ccccc3Cl)nn12)c1ccccc1	12	-5	x	7	-1
CCOC(=O)c1cnn(-c2ccccc2)c1-n1cccc1C(=O)C(=O)Nc1ccc(F)cc1	-6	-85*	1	2	7
CCC(C)(C)n1nnnc1C(c1cc2ccc(OC)cc2[nH]c1=O)N1CCN(C2CCCCC2)CC1 (configuration not stated)	4	-4	-64*	-24	3
